# Rows were chosen to be rich in hits. Some 9.3% of all compounds tested hit in one or more screens of this group.
# mHtt clearance – mutant huntingtin protein clearance. HeLa Exon1htt(103Q)mCFP, aggregate imaging; zero = plate's median compound well. inhibition, % at 1.5 µM. 47,000 tested, 0.42% active;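 active = inhibition of aggregate fluorescence above about 70%, also judged a hit by eye on the cell image, limit read from the data, passing the limit was not always enough; inconclusive = no rule stated for this call; inactive = not judged a hit on image review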;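 note: cells exposed to compound for three days before fixation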
# M1 antag – blocks the rat M1 muscarinic receptor response to acetylcholine. B-score at 10 µM. CHO-M1 cells, Fluo-4 calcium, ACh EC80 antagonist mode; hits give low values. 64,000 tested, 3.4% active. AID 628. P08482;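 active = calcium fluorescence response, raw or row-and-column corrected B-score, differing from the plate sample mean either way at a set confidence level, mostly lower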
# M1 agonist – agonists of M1 muscarinic receptor | CHO-M1 cells, Fluo-4 calcium fluorescence, agonist mode; hits give high values | B-score at 10 µM | 64,000 tested, 3% active | AID 626;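 active = fluorescence rise, raw or as B-score row- and column-corrected plate score, outside the 99.7% band of its plate's samples, either direction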
# NADH coupling – blocks coupling enzymes of NAD/NADH assays. coupled PK/LDH NADH assays, four targets. IC50, µM (top dose mostly 10 µM), without a hit: top-dose inhibition. AID 774. 65,000 tested, 0.02% active;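 active = single-dose screening hits from any of four coupled enzyme assays that gave an IC50 when retested across doses; inconclusive = no clear call, values can overlap the other calls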;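 note: the DPM-DC format reads NADH fluorescence rather than 340 nm absorbance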
# Fluor 339 460 – intrinsic fluorescence of library compounds, ex339/em460 – biochemical, MLSMR library, data from DPM-DC assay, artefact control, profiling panel; compound autofluorescence, ex339/em460 nm, NADH buffer; hits give high values; 1 = no-compound wells, NADH background; fluorescence fold increase at 10 µM; 65,000 tested, 5.5% active;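 active = at 10 µM, mean starting fluorescence two-fold or more over control wells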;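 note: signal is the first read of a kinetic run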
# Abs 340nm – compounds absorbing at 340 nm; compound absorbance at 340 nm, fold over control; fold change at 10 µM; 65,000 tested, under 10 active; AID 708;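 active = at 10 µM dose, initial 340 nm absorbance at least 2 fold that of control wells; inactive = change under 2 fold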;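 note: initial absorbance extrapolated from kinetic A340 decline of NADH oxidation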
# M1 agonist conf – rat M1 muscarinic agonism, confirmation; AID 1488; shares compounds with M1 agonist; fluorescence change (max-min) at 10 µM; CHO-M1 cells, Fluo-4 calcium fluorescence, agonist mode; actives lie on both sides; 1,700 tested, 19% active;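 active = fluorescence change differs from the solvent-only DMSO control mean at a set confidence level in both duplicate runs; inconclusive = differs from solvent-only control mean in just one of two runs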;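 note: an EC20 dose of acetylcholine follows compound addition during the same imaging run; raw fluorescence intensity difference in instrument units with no normalization to controls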
# M4 agonist ctr – rat M4 muscarinic agonism, M1 counter-screen | 1,700 tested, 9% active | CHO M4/Gqi5 cells, Fluo-4 calcium fluorescence, agonist mode; actives lie on both sides | fluorescence change (max-min) at 10 µM | shares compounds with M1 agonist;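 active = fluorescence change differing from the plate's solvent-only control wells at 99.7% confidence in both duplicates, whether higher or lower; inconclusive = differs from solvent controls in only one of two duplicates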
# Target sequence (P08485 whole entry, looked up): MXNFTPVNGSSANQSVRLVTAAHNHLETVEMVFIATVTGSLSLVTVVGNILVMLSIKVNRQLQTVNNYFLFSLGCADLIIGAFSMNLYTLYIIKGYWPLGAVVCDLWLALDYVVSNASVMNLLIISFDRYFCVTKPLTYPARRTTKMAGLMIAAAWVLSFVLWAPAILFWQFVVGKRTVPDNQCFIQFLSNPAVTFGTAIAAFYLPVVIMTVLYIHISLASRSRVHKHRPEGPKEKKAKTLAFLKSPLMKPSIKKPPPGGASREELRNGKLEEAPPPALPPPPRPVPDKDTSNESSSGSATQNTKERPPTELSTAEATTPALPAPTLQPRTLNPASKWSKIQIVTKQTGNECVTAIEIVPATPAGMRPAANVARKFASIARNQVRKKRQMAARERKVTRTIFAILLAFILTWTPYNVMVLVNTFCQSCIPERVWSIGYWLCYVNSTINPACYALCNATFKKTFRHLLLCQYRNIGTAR
# Starred values were filed as active, the others as inactive; ? = inconclusive; / = no result shown.
SMILES,mHtt clearance,M1 antag,M1 agonist,NADH coupling,Fluor 339 460,Abs 340nm,M1 agonist conf,M4 agonist ctr
COc1ccc(C2C(C(=O)N3CCN(c4ccccc4)CC3)c3ccccc3C(=O)N2C)cc1 (configuration not stated),-29.4,-0.253,3.19,6.0%,1.06,1.03,/,/
COC(=O)c1ccccc1NC(=O)Cn1cnc2cc(C)c(C)cc21,19.8,-0.428,-2.84*,4.0%,1.08,1.02,-3.3,-25.6
COc1ccc(C2C=C(c3ccc(C)c(C)c3)Nc3ncnn32)c(OC)c1OC (configuration not stated),/,1.7,-0.939,4.0%,1.38,1.08,/,/
Cc1ccccc1S(=O)(=O)Cc1ccc(C(=O)N2CCN(c3ccc(F)cc3)CC2)o1,26.9,-0.86,3.21*,4.0%,1.07,0.99,-9.41,-54
O=C(Cc1ccccc1)Nc1cccc(-c2nnc(-c3ccco3)o2)c1,19.9,-1.19,5.23*,2.0%,1.16,1.04,-1.4,-37.3
Cc1ccc(S(=O)(=O)N2CCOCC2)cc1C(=O)Nc1ccc(-c2cn3ccsc3n2)cc1,/,-0.00625,3.29*,4.0%,1.05,0.99,-8.11,?
CCCn1c(CNc2ccc(Br)cc2)nc2ccccc21,/,-1.54,-1.75,2.0%,1.03,1.04,/,/
CC(C)(C)OC(=O)NC(CCCCNC=O)C(=O)O (configuration not stated),-209.4,0.29,-0.323,5.0%,1.12,1.06,/,/
CC(=O)c1c(C)[nH]c(C(=O)NCCc2cccc(C)c2)c1C,/,-0.101,-2.41*,4.0%,1.14,0.99,?,?
COC(=O)c1[nH]c2cc(OC)ccc2c1NC(=O)CCN1CCCCC1,/,-1.44,0.247,4.0%,1.18,1.01,/,/
CC1CCCN(Cc2c(O)ccc3c(=O)c(-c4nc5ccccc5s4)c(N)oc23)C1 (configuration not stated),19.2,/,/,/,/,/,/,/
COc1ccc(CNn2c(C)nc3ccccc3c2=O)cc1,12.1,-0.511,5.65*,4.0%,1.05,0.97,-8.27,-17.4
CCOc1ccc(CC(=O)NCc2cn3c(C)csc3n2)cc1,/,0.34,3.41*,2.0%,1.05,1.03,?,?
N#Cc1cnc2sc3ccccc3n2c1=N,/,-0.104,-2.44*,7.0%,1.75,1.09,36.1,-10.3
Cc1ccc(S(=O)(=O)N2CCN(S(C)(=O)=O)C2c2ccccc2)cc1 (configuration not stated),/,0.0836,2.65*,1.0%,1.06,1.09,-41.2*,?
COc1ccc(S(=O)(=O)C(C#N)c2nc3ccccc3nc2N2CCCC(C)C2)cc1 (configuration not stated),-19.7,1.64,0.994,3.0%,1.64,0.98,/,/
CCCCN(C)c1nc(-c2ccco2)c2c(c1C#N)CC(C)(C)OC2,/,0.349,-0.223,7.0%,1.76,1.07,/,/
O=C(NCc1ccco1)c1cc2ccccc2o1,-11.1,-0.128,-0.426,0.0%,1.01,1.03,/,/
CCOC(=O)N1CCC(NC(=O)c2csc3c2CCCC3)CC1,18.0,0.0186,-0.538,9.0%,1.04,1.01,/,/
CCCCCOC(=O)c1ccccc1C(=O)O,/,-0.327,3.02*,6.0%,1.07,1.03,-9.25,?
O=C(Nc1ccc2oc(-c3cccnc3)nc2c1)c1cccnc1,-35.8,0.101,-0.942,8.0%,1.6,1.05,/,/
CCCCCNC(=O)C(C#N)c1nc2ccccc2nc1N1CCCC1 (configuration not stated),7.6,-2.39*,282*,10.0%,2.44*,1.1,1609*,1437*
CCCN1CNC(=S)N(c2cc(C)ccc2C)C1,-5.5,/,/,/,/,/,/,/
Cc1nc(NCCc2cnc[nH]2)c2oc3ccccc3c2n1,/,-1.17,-0.869,4.0%,1.06,1.05,/,/
Cc1ccc2nc3ccc(N4CCCC4)nn3c(=O)c2c1,33.2,-1.02,-0.0303,5.0%,1.6,1.08,/,/
SMILES,mHtt clearance,M1 antag,M1 agonist,NADH coupling,Fluor 339 460,Abs 340nm,M1 agonist conf,M4 agonist ctr
CCCCCn1c(=O)[nH]c2cc(C(=O)NCCN(CC)CC)ccc2c1=O,-12.4,-0.501,-2.06*,5.0%,1.52,1.03,-35.6*,-91.5
O=C(O)COc1ccc(-c2nnn(CC(=O)O)n2)cc1,-0.2,-0.91,0.182,6.0%,1.1,0.99,/,/
CC(=O)N1CCc2c(sc(NC(=O)C3CC3)c2-c2nc3ccccc3s2)C1,/,-1.4,6.08*,3.0%,1.47,1.11,11.2,?
COc1cc(S(=O)(=O)N2CCOCC2)ccc1NC(=O)COC(=O)c1ccccn1,-31.2,0.969,0.36,3.0%,1.03,1,/,/
CC(=O)c1sc(NC(=O)C=C(C)C)nc1C,/,-0.166,-2.22*,2.0%,1.08,1.17,-25.2*,-57.7
COC(=O)c1ccccc1NC(=O)C1COc2ccccc2O1 (configuration not stated),/,-0.0674,0.502,3.0%,1.06,0.99,/,/
Cc1ccc(Nc2cc(C)nc3nc(C)nn23)cc1,/,0.638,1.72,11.0%,1.07,1.05,/,/
CC(=O)N1C(C(=O)O)CSC1c1ccc(C)cc1 (configuration not stated),/,-0.838,1.74,1.0%,1.02,1.03,/,/
COc1ccc(OC)c(CNC(=O)C2CCN(S(=O)(=O)N3CCCC3)CC2)c1,44.0,0.522,0.859,10.0%,1.08,1.02,/,/
Cc1cc(C)cc(OCC(=O)Nc2cccc(-c3nc4ncccc4o3)c2)c1,0.3,-0.901,6.75*,7.0%,1.14,1.05,-1.6,-7.76
Nc1nnc(CCC2CCCCC2)s1,12.3,-0.603,-0.131,5.0%,1.09,1.06,/,/
Cn1c(C(=O)N2CCN(c3cccc(C(F)(F)F)c3)CC2)cc2sccc21,/,0.17,-0.332,4.0%,1.06,0.97,/,/
CCc1c(C)nc(N)n2c(SCC(=O)N3CCN(c4ccccc4OC)CC3)nnc12,/,1.58,-0.401,5.0%,1.1,0.99,/,/
CC(C)(C)OC(=O)N1CC=C2C(C#N)=C(N)C(C#N)(C#N)C(c3cccs3)C2C1 (configuration not stated),/,-0.778,4.68*,2.0%,1.12,1.02,-8.28,?

# From PubChem BioAssay
